Results as given in PubChem BioAssay (NCI).
About 79,000 compounds went through this panel and 15% of them were active in at least one assay; those are over-represented in the sample as a whole. Activity calls are given as the source filed them. Cut-off read from the data, not from the text of the source: active = growth inhibition above about 70%; inactive = the rest.

Key:
[1] = NCI Yeast Anticancer Drug Screen. Data for the rad50 strain (AID 155);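 note: 0% = growth of vehicle-only cultures of the same strain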; settings: S. cerevisiae rad50 strain growth inhibition, hits give high values
Outline: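 Readout: growth inhibition relative to vehicle-treated cultures. Compound exposure was carried out in a genetically defined yeast strain deficient in DNA damage repair.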

[2] = NCI Yeast Anticancer Drug Screen. Data for the mec2-1 strain (AID 157); settings: S. cerevisiae mec2-1 strain, hits give high values
Outline: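 Readout is yeast growth inhibition, normalised to vehicle-treated controls, in the mec2-1 strain exposed to compound.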

[3] = NCI Yeast Anticancer Drug Screen. Data for the sgs1 mgt1 strain (AID 161);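 note: 0% = growth of cultures given vehicle only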; settings: S. cerevisiae sgs1 mgt1 strain, hits give high values
Outline: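 Yeast cells carrying a defined DNA-repair defect were exposed to test compounds. Growth inhibition was measured relative to vehicle-treated controls.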

[4] = NCI Yeast Anticancer Drug Screen. Data for the cln2 rad14 strain (AID 165);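 note: 0% = growth equal to vehicle treated cultures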; settings: S. cerevisiae cln2 rad14 strain, hits give high values
Outline: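 Relative to vehicle controls, growth inhibition of compound-treated cln2 rad14 yeast was recorded.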

[5] = NCI Yeast Anticancer Drug Screen. Data for the bub3 strain (AID 167); settings: S. cerevisiae bub3 mutant strain, hits give high values
Outline: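 Readout: yeast growth inhibition, expressed relative to vehicle-only wells. The test organism is a mutant strain from a panel with lesions in DNA repair or checkpoint genes.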

[6] = NCI Yeast Anticancer Drug Screen. Data for the mlh1 rad18 strain (AID 175); settings: S. cerevisiae mlh1 rad18 strain growth inhibition, hits give high values
Outline: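 Test agents were incubated with a yeast strain of defined genotype (DNA damage repair defect). Inhibition of growth was derived by comparison with vehicle-exposed cultures.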

[7] = NCI Yeast Anticancer Drug Screen. Data for the wt1 strain (AID 149);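 note: 0% = growth of vehicle-treated wt1 cultures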; settings: S. cerevisiae wt1 strain (SPY 50644) growth inhibition, hits give high values
Outline: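 Growth inhibition read against vehicle controls after compound exposure of the wt1 yeast strain.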

[8] = NCI Yeast Anticancer Drug Screen. Data for the rad50EPP+ strain (AID 151);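 note: 0% = growth of vehicle-treated control cultures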; settings: S. cerevisiae rad50 mutant strain, hits give high values
Outline: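 Exposing the rad50EPP+ strain to each compound, growth was compared with vehicle-only cultures to give inhibition.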

[9] = NCI Yeast Anticancer Drug Screen. Data for the rad14 strain (AID 159);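 note: 0% = growth of vehicle-treated control cultures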; settings: S. cerevisiae rad14 strain growth inhibition, hits give high values
Outline: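 Growth inhibition vs vehicle controls; genetically altered yeast strain (DNA damage repair defect) treated with test compounds.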

[10] = NCI Yeast Anticancer Drug Screen. Data for the wt2 strain (AID 169);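 note: 0% = growth of vehicle-treated yeast cultures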; settings: S. cerevisiae wt2 strain growth inhibition, hits give high values
Outline: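 Values express reduction in yeast growth under compound treatment, referenced to vehicle-treated cells.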

[11] = NCI Yeast Anticancer Drug Screen. Data for the sgs1 strain (AID 173);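 note: 0% = growth of vehicle-only control cultures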; settings: S. cerevisiae sgs1 mutant, hits give high values
Outline: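 Treat defined-mutant yeast with compound; measure growth; calculate inhibition relative to vehicle-treated cells.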

[12] = NCI Yeast Anticancer Drug Screen. Data for the rad18 strain (AID 177); settings: S. cerevisiae rad18 mutant growth inhibition, hits give high values
Outline: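 A genetically defined yeast mutant impaired in DNA damage repair was treated with test compounds, then its growth was measured against cultures receiving vehicle alone.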

[13] = NCI Yeast Anticancer Drug Screen. Data for the CLN2oe strain (AID 163);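 note: 0% = growth of vehicle-only control cultures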; settings: S. cerevisiae CLN2oe strain, hits give high values
Outline: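 Values reflect how much compound exposure reduced yeast growth, referenced to vehicle-exposed cells. Assay organism is a strain with a defined genetic change affecting cell-cycle control.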

[14] = NCI Yeast Anticancer Drug Screen. Data for the mlh1 strain (AID 171);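 note: 0% = growth of vehicle-treated control cultures of the same strain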; settings: S. cerevisiae mlh1 strain growth inhibition, hits give high values
Outline: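 Steps: expose the defined-mutant yeast strain to compound; expose a parallel culture to vehicle; measure growth; express compound effect as inhibition relative to the vehicle culture.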

[15] = at 5.0 µM (retest, dose inferred, filed as 0.5)
[16] = at 50.0 µM (retest, dose inferred, filed as 5.0)

Measured: growth inhibition

C/C(=N\N=C(/[Se])N1CC2CCC(CC2)C1)c1ccccn1
active: [1]; [16] 79% | [1]; at 50.0 µM 87.5% | [2]; [16] 80% | [2]; at 50.0 µM 90.2% | [3]; [16] 73% | [3]; at 50.0 µM 89.5% | [4]; at 50.0 µM 85.2% | [5]; [16] 81% | [5]; at 50.0 µM 90.3% | [6]; [16] 84%
inactive: [1]; [15] 62% | [2]; [15] 40% | [3]; [15] 53% | [4]; [15] 32% | [4]; [16] 65% | [5]; [15] 51% | [6]; [15] 64%

CC(=O)[O][Hg][c]1c(C)c(C)c(C)c(C)c1C
active: [1]; [15] 98% | [1]; [16] 97% | [1]; at 50.0 µM 87.5% | [2]; [15] 98% | [2]; [16] 97% | [2]; at 50.0 µM 90.1% | [3]; [15] 99% | [3]; [16] 98% | [3]; at 50.0 µM 90.7% | [4]; [15] 98% | [4]; [16] 98% | [4]; at 50.0 µM 89.8% | [5]; [15] 98% | [5]; [16] 97% | [5]; at 50.0 µM 88.5% | [6]; [15] 98% | [6]; [16] 96%

COC(=O)C(F)C(Br)C(=O)OC (configuration not stated)
inactive: [7]; at 1.2 µM -3% | [8]; at 1.2 µM 28% | [1]; at 1.2 µM -5% | [1]; at 3.7 µM 60% | [2]; at 1.2 µM 20% | [9]; at 1.2 µM 5% | [9]; at 3.7 µM 67% | [3]; [15] 8% | [3]; [16] 12% | [4]; [15] 5% | [4]; [16] -42% | [5]; at 1.2 µM 64% | [5]; [15] 11% | [5]; [16] -21% | [10]; at 1.2 µM 55% | [11]; at 1.2 µM 48% | [12]; at 1.2 µM 29%
active: [7]; at 3.7 µM 74% | [7]; at 11.0 µM 97% | [7]; at 33.0 µM 98% | [7]; at 100.0 µM 99% | [8]; at 3.7 µM 90% | [8]; at 11.0 µM 97% | [8]; at 33.0 µM 98% | [8]; at 100.0 µM 97% | [1]; [15] 88% | [1]; at 11.0 µM 96% | [1]; at 33.0 µM 98% | [1]; [16] 99% | [1]; at 50.0 µM 90.8% | [1]; at 100.0 µM 98% | [2]; at 3.7 µM 73% | [2]; [15] 93% | [2]; at 11.0 µM 95% | [2]; at 33.0 µM 98% | [2]; [16] 100% | [2]; at 50.0 µM 93% | [2]; at 100.0 µM 99% | [9]; at 11.0 µM 93% | [9]; at 33.0 µM 97% | [9]; at 100.0 µM 96% | [3]; at 50.0 µM 92.5% | [4]; at 50.0 µM 84.2% | [5]; at 3.7 µM 94% | [5]; at 11.0 µM 98% | [5]; at 33.0 µM 99% | [5]; at 50.0 µM 91.4% | [5]; at 100.0 µM 97% | [10]; at 3.7 µM 95% | [10]; at 11.0 µM 98% | [10]; at 33.0 µM 99% | [10]; at 100.0 µM 100% | [11]; at 3.7 µM 95% | [11]; at 11.0 µM 98% | [11]; at 33.0 µM 99% | [11]; at 100.0 µM 99% | [6]; [15] 94% | [6]; [16] 98% | [6]; at 50.0 µM 90% | [12]; at 3.7 µM 88% | [12]; at 11.0 µM 98% | [12]; at 33.0 µM 92% | [12]; at 100.0 µM 98%

Br[C](Br)(Br)[Hg][c]1ccccc1
active: [1]; [15] 99% | [1]; [16] 98% | [1]; at 50.0 µM 87.3% | [2]; [15] 100% | [2]; [16] 99% | [2]; at 50.0 µM 89.8% | [3]; [15] 100% | [3]; [16] 99% | [3]; at 50.0 µM 90% | [4]; [15] 99% | [4]; [16] 98% | [4]; at 50.0 µM 89.3% | [5]; [15] 100% | [5]; [16] 99% | [5]; at 50.0 µM 89.1% | [6]; [15] 99% | [6]; [16] 98%

CCCCCNC(=O)c1c(O)[nH]c(=S)[nH]c1=O
inactive: [8]; at 1.2 µM -25% | [8]; at 3.7 µM -23% | [8]; at 11.0 µM -16% | [8]; at 33.0 µM 30% | [1]; at 1.2 µM 5% | [1]; at 3.7 µM 14% | [1]; [15] 61% | [1]; at 11.0 µM 64% | [2]; at 1.2 µM -14% | [2]; at 3.7 µM -5% | [2]; [15] 8% | [2]; at 11.0 µM 25% | [9]; at 1.2 µM 16% | [9]; at 3.7 µM 64% | [3]; [15] 26% | [13]; at 1.2 µM 4% | [13]; at 3.7 µM -7% | [13]; at 11.0 µM 2% | [13]; at 33.0 µM 53% | [4]; [15] 6% | [4]; [16] 60% | [4]; at 50.0 µM 61.3% | [5]; at 1.2 µM -17% | [5]; at 3.7 µM -1% | [5]; [15] 65% | [5]; at 11.0 µM 65% | [10]; at 1.2 µM -32% | [10]; at 3.7 µM -1% | [10]; at 11.0 µM 56% | [14]; at 1.2 µM 13% | [14]; at 3.7 µM 46% | [11]; at 1.2 µM -10% | [11]; at 3.7 µM 0% | [6]; [15] 42% | [6]; [16] 47%
active: [8]; at 100.0 µM 78% | [1]; at 33.0 µM 95% | [1]; [16] 93% | [1]; at 50.0 µM 88.1% | [1]; at 100.0 µM 96% | [2]; at 33.0 µM 87% | [2]; [16] 92% | [2]; at 50.0 µM 87.7% | [2]; at 100.0 µM 92% | [9]; at 11.0 µM 91% | [9]; at 33.0 µM 96% | [9]; at 100.0 µM 96% | [3]; [16] 87% | [3]; at 50.0 µM 92.2% | [13]; at 100.0 µM 83% | [5]; at 33.0 µM 87% | [5]; [16] 94% | [5]; at 50.0 µM 88.6% | [5]; at 100.0 µM 93% | [10]; at 33.0 µM 91% | [10]; at 100.0 µM 94% | [14]; at 11.0 µM 90% | [14]; at 33.0 µM 96% | [14]; at 100.0 µM 96% | [11]; at 11.0 µM 79% | [11]; at 33.0 µM 94% | [11]; at 100.0 µM 96% | [6]; at 50.0 µM 90.1%
